This passage reports growth results from PubChem BioAssay (NCI).

Molecules are shown by their SMILES. Compounds without any hit were thinned out: in the full panel of roughly 83,000, 20% have a hit.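 Results are percent growth after 48 hours of single-concentration exposure. 100 means growth as in untreated cells, lower positive values show inhibition; negative values down to -100 show cell death.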 Values without a mark were called inactive. The source made the active and inactive calls. The calls were made as follows: active = growth percent below 10; inactive = the rest.

Experiment in all cases: NCI-60 one-dose screen, 48 h (100 = growth as untreated, 0 = no growth, -100 = all killed)
The subject of test [1] is RPMI-8226 leukemia. Particulars: 10 µM unless noted.
In test [2] the test system is OVCAR-4 ovarian. Conditions: 10 µM.
Test [3] relates to SK-OV-3 ovarian. Conditions: 10 µM unless noted.
In test [4] the test system is IGROV1 ovarian. Particulars: 10 µM unless noted.
Test [5] relates to OVCAR-3 ovarian. Conditions: 10 µM unless noted.
Test [6] has as its system HS 578T breast. Conditions: 10 µM unless noted.
Test [7] deals with NCI/ADR-RES ovarian. Particulars: 10 µM unless noted.
Test [8] concerns T-47D breast. Conditions: 10 µM unless noted.
Test [9] deals with BT-549 breast. Particulars: 10 µM unless noted.
Test [10] has as its system MDA-MB-435 melanoma. Conditions: 10 µM unless noted.
Test [11] has as its system SW-620 colon. Conditions: 10 µM unless noted.
The subject of test [12] is HCT-116 colon. Conditions: 10 µM unless noted.
The subject of test [13] is HCC-2998 colon. Conditions: 10 µM unless noted.
Test [14] concerns KM12 colon. Conditions: 10 µM unless noted.
For test [15], the system named is OVCAR-8 ovarian. Conditions: 10 µM unless noted.
Test [16] relates to OVCAR-5 ovarian. Particulars: 10 µM unless noted.
The test system of test [17] is MCF7 breast. Conditions: 10 µM unless noted.

Take `CC(C)C1=NOC(=O)C1=Cc1cn(-c2ccccc2)nc1-c1ccc(Cl)cc1`: the growth in [1] is -28.5% (active); in test [2], 98.2%; in test [3] it was 106%; in test [4] it was 79.6%; in test [5] it was 86.2%; in test [6] it was 77.4%. For the same compound, the growth is 91.7% in test [7]; 74.6% in test [8]; 117% in test [9]; 76.4% in test [10]; 61.4% in test [11]; 50.4% in [12]. Further, the growth in test [13] was 72.5%; in test [14], 91.7%.
As for `CC[C@]12C=CCN3CC[C@@]4(c5ccc(OC)cc5N(C)[C@H]4[C@@](O)(C(=O)OC)[C@@H]1OC(=O)CCC(=O)O[C@H]1CC[C@H]4[C@@H]5CCC6=CC(=O)CC[C@@H]6[C@H]5CC[C@]14C)[C@@H]32`, the growth in test [1] is -22.1% [100 µM] (active); in [15], 26.4% [100 µM]; in [16], 23.7% [100 µM]; in [3] it was 13.2% [100 µM]; in [4] it was -46.3% [100 µM] (active); in test [5] it was 8.48% [100 µM] (active). The growth in test [6] was 4.75% [100 µM] (active); in test [7], 10.8% [100 µM]; in test [8], 21.6% [100 µM]; in test [9] it was -8.65% [100 µM] (active); in [10] it was 7.01% [100 µM] (active); in test [17], 11.7% [100 µM]. Moreover, the growth in test [12] is 3.76% [100 µM] (active); in test [13], 3.12% [100 µM] (active); in test [14], 6.43% [100 µM] (active).
Turning to `O=S(=O)(NCCCNc1nccc(-c2c(-c3cccc(F)c3)nc3occn23)n1)c1cccc2ccccc12`, the growth in test [1] is 28.2%; in test [15], 42.1%; in test [2], 34.6%; in test [3] it was 55.6%; in test [4], 14.4%; in test [5], 56.3%. The growth in [6] was 23.4%; in test [7], 48.2%; in test [8], 4.4% (active); in test [9], 45%; in test [10] it was 15.7%; in test [11], 24.2%. Moreover, the growth in test [12] was 23.4%; in test [13], 2.75% (active); in test [14], 15.7%.
Consider `COc1c(B(O)O)cccc1-c1nc2ccc3[nH]ncc3c2c2c1CCC2`, for which the growth in test [1] is 60.1%; in test [15], 61.2%; in test [16], 89.9%; in test [2], 80.7%; in test [4], 42%; in test [5], 89.8%. Moreover, the growth is 17.7% in test [6]; 81.4% in test [7]; 48% in [8]; 60% in test [9]; 64% in test [10]; 54.8% in test [11]. Also, the growth was 74.4% in test [17], 47.3% in [12], 88.8% in test [13] and 51.3% in [14].
For `O=C(Nc1ccccc1)Nc1ccc(C(=O)/C=C/c2ccc(N3CCCC3)cc2)cc1`, the growth in test [1] was 78.3%; in test [15], 81.7%; in test [16] it was 83.2%; in test [3], 66.1%; in test [5], 43%; in test [6], 38.2%. For the same compound, the growth in [7] is 28.6%; in [8], 58.9%; in test [9] it was 93.3%; in test [10], 4.29% (active); in [11], 83.6%; in [17], 66%. Further, the growth in [12] is 52.9%; in [13], 81.4%; in test [14] it was 52.5%.
For `O=C1COCCN1c1ccc(NCc2cn(Cc3cccc4ccccc34)c3ccccc23)cc1`, the growth in test [1] was 82.1%; in test [15], 83.4%; in [16], 41.7%; in [2], 69.8%; in test [3], 62%; in test [4], 27.2%. The growth in test [5] is 87.9%; in [6], 84.3%; in test [7] it was 78.2%; in test [8], 43.1%; in test [10] it was 98%; in [11], 83%. Further, the growth is 63.4% in test [17], 39.3% in [12], 103% in test [13] and 96.5% in test [14].
In the case of `O=C(NCCO)c1cccnc1`, the growth in test [1] is 95.4%; in test [15], 102%; in [16] it was 103%; in test [2], 110%; in test [3] it was 97.4%; in test [4], 100%. Also, the growth was 111% in test [5]; 96.5% in test [7]; 108% in test [9]; 106% in [10]; 96.1% in test [11]; 98.5% in test [17]. The results for the growth in test [12] and in test [13] were 99% and 103%, respectively.
For the compound `CCc1ccc(C2=C/C(=C/c3ccccc3)C(=O)N2CCc2ccc(S(N)(=O)=O)cc2)cc1`, the growth in test [1] is 110%; in [15] it was 100%; in test [16], 109%; in [2] it was 103%; in test [4] it was 91.4%; in [5] it was 109%. Moreover, the growth in [6] is 97.5%; in [7], 104%; in test [8] it was 97.8%; in test [9], 100%; in [10], 110%; in [11], 106%. For the same compound, the growth in [17] was 96.3%; in test [12], 103%; in [13], 109%; in test [14], 104%.
As for `COc1ccc(C(=O)CSc2nccc(Nc3ccc(C(=O)O)cc3)n2)cc1`, the growth in test [1] is 109%; in [16], 103%; in [2] it was 108%; in test [3] it was 99.1%; in [4] it was 91.8%; in test [5], 100%. Moreover, the growth in test [6] was 84.4%; in test [7], 103%; in [8], 102%; in [10], 106%; in [11], 95.6%; in test [17] it was 101%. Moreover, the growth in test [12] is 95.7%; in test [13] it was 104%; in [14], 101%.
